# From PubChem BioAssay AID743330 (NMMLSC, 2014)
# The source made the active and inactive calls. No rule for the calls is given here.
# Test system: Cdc42
# Assay: fluorescent GTP concentration effect on GTPase potency – biochemical, four GTPases, bead flow cytometry, mechanism study, profiling panel (AID 743330)
# Conditions: bead-based flow cytometry, fluorescent GTP binding to GTPases
SMILES,outcome,EC50
CCC1(C)Cc2c(sc(NC(=S)NC(=O)c3ccccc3)c2C(=O)O)CO1 (configuration not stated),inactive,
CC1(C)Cc2c(sc(NC(=S)NC(=O)c3ccc(F)cc3)c2C(=O)O)CO1,,0.076 µM (active)
